In the library only some 3.7% were active in any assay of this set; here they are far more common.
BoNT F protease = inhibitors of Botulinum neurotoxin F light chain protease. Multiplex microsphere protease cleavage assay, flow cytometry. inhibition, % at 10 µM. 360,000 compounds, 0.22% hits; in the data active means inhibition above about 35%, passing the limit was not always enough; inconclusive means no clear call, values can overlap the other calls; further: plate controls were buffer without enzyme for full effect and enzyme alone for no effect
BoNT-A LC inh2 = BoNT A light chain protease inhibition; inhibition, % at 10 µM; 360,000 compounds, 0.17% hits; AID 588499; multiplex microsphere protease substrate cleavage, flow cytometry; further: plate controls were buffer without enzyme for full effect and enzyme alone for no effect
MazEF act = MazEF (E. coli) toxin RNase activation | P0AE70 | FAM/BHQ RNA-DNA oligo cleavage fluorescence, 5 h | activation, % at 20 µM | 350,000 compounds, 0.32% hits | AID 504720; in the data active means activation above about 50%
Autofluor counter = compound fluorescence in toxin protease inhibitor counterscreen; compound autofluorescence counterscreen, microsphere flow cytometry; stronger effect = higher value; AID 624483; fluorescence intensity (test concentration not listed); 360,000 compounds, 3.1% hits; in the data active means fluorescence intensity above about 16000; inconclusive means no clear call, values can overlap the other calls
Anthrax LF prot = anthrax lethal factor protease inhibition | multiplex microsphere protease cleavage assay, LF | AID 588501 | 360,000 compounds, 0.12% hits | inhibition, % at 10 µM; further: plate controls were buffer without enzyme for full effect and enzyme alone for no effect
Target sequence (P15917 whole entry, looked up): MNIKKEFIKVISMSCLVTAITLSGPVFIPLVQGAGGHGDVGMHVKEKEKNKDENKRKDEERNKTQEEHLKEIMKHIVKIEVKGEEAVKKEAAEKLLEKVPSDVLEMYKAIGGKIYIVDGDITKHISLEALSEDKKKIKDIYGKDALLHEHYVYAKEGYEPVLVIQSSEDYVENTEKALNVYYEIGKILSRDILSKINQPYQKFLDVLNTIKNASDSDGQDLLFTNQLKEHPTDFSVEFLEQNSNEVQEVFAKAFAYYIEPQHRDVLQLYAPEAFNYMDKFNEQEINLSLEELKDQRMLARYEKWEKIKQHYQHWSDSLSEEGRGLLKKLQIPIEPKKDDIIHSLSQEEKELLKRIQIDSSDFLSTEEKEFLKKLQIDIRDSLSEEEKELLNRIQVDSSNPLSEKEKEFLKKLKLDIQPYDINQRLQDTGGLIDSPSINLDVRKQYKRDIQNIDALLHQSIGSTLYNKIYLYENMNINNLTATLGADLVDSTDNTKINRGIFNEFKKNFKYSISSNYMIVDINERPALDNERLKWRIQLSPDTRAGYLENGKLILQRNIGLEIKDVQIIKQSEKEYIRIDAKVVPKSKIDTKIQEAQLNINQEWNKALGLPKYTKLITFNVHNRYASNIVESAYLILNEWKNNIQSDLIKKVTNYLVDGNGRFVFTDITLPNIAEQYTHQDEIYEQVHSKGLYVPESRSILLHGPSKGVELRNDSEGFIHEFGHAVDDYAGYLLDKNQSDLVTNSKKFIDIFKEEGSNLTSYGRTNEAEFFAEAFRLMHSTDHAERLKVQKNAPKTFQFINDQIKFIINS
* marks the source's active call; other numbers are inactive results. Unless noted, no stated cut-off is given here; in the data, active means inhibition above about 30%; inconclusive means no clear call, values can overlap the other calls; inactive means below that.

Screening S=C(Nc1ccc2c(c1)OCO2)NC1CCN(Cc2ccccc2)CC1 returned BoNT F protease -3, BoNT-A LC inh2 0, MazEF act 0, Autofluor counter 20636* and Anthrax LF prot 0.
For Cc1ccccc1C(=O)N1CCN(C(c2ccccc2)c2ccccc2)CC1 the results were BoNT F protease inconclusive, BoNT-A LC inh2 inconclusive, MazEF act -5, Autofluor counter 3922 and Anthrax LF prot -1.
Screening CC(C)OC(=O)c1cc(C(=O)c2cc(F)ccc2O)coc1=N returned BoNT F protease -1, BoNT-A LC inh2 0, MazEF act 1, Autofluor counter 16808* and Anthrax LF prot -2.
Screening CC(=O)N1CCN(C2=NC(=O)C(=C3CCCCC3)S2)CC1 returned BoNT F protease -2, BoNT-A LC inh2 0, MazEF act -2, Autofluor counter 2410 and Anthrax LF prot -3.
`COc1ccccc1Nc1nc2cc(C)ccc2cc1C#N` gave BoNT F protease 2, BoNT-A LC inh2 -1, MazEF act 5, Autofluor counter 4162 and Anthrax LF prot -7.
For COc1cc(NC(=O)CSc2ncccc2C(=O)OC(C)C)cc(OC)c1 the results were BoNT F protease -3, BoNT-A LC inh2 -2, MazEF act -14, Autofluor counter 23173* and Anthrax LF prot 0.
For O=c1[nH]nc(Cc2ccc(Cl)cc2Cl)c2ccccc12 the results were BoNT F protease 4, BoNT-A LC inh2 0, MazEF act 10, Autofluor counter 4500 and Anthrax LF prot 0.
`Cc1ccc2nc(N3CCN(S(=O)(=O)c4ccc5c(c4)OCCO5)CC3)c(C#N)cc2c1` gave BoNT F protease 10, BoNT-A LC inh2 14, MazEF act -28, Autofluor counter 10472 and Anthrax LF prot 8.
`CCC(C(=O)OCC(=O)N(CC)c1c(N)n(Cc2ccccc2)c(=O)[nH]c1=O)c1ccccc1` (stereo not given) gave BoNT F protease -8, BoNT-A LC inh2 -1, MazEF act 3, Autofluor counter 8827 and Anthrax LF prot -4.
`CCc1c(C)nc2ncnn2c1N1CCCC(C(=O)Nc2ccc(NC(C)=O)cc2)C1` (stereo not given) gave BoNT F protease 2, BoNT-A LC inh2 0, MazEF act 0, Autofluor counter 2476 and Anthrax LF prot 0.
Screening CC(C)N(Cc1ccccc1)C(=O)CN1C(=O)COc2ccc(S(=O)(=O)N3CCCCCC3)cc21 returned BoNT F protease -2, BoNT-A LC inh2 -2, MazEF act 3, Autofluor counter 5747 and Anthrax LF prot -2.
`Cc1[nH]n(-c2ccccc2)c(=O)c1C1(C(F)(F)F)C(=O)N(c2ccccc2)C2=C1C(=O)CC(C)(C)C2` (stereo not given) gave BoNT F protease 2, BoNT-A LC inh2 inconclusive, MazEF act 5, Autofluor counter 23155* and Anthrax LF prot -2.
Screening COc1ccc(/C=C2\SC(=O)N(CC(=O)NCCC(C)C)C2=O)cc1OC returned BoNT F protease 43*, BoNT-A LC inh2 4, MazEF act 6, Autofluor counter 3482 and Anthrax LF prot -2.
For COCc1cc(=O)[nH]c(/N=C(\N)Nc2ccc(C)cc2)n1 the results were BoNT F protease -5, BoNT-A LC inh2 inconclusive, MazEF act 1, Autofluor counter 21003* and Anthrax LF prot 0.
Oc1[nH]c2ccccc2c1N=Nc1cccc(Cl)c1 was read as BoNT F protease -18, BoNT-A LC inh2 4, MazEF act 362*, Autofluor counter 3507 and Anthrax LF prot 2.
Screening CN1CCc2c(C#N)c(N3CCCCC3)nc(N3CCOCC3)c2C1 returned MazEF act -3.
CCN(CC)CCOc1nc(C)nc2c1oc1ccccc12 was read as BoNT F protease 11, BoNT-A LC inh2 -1, MazEF act 5, Autofluor counter 4333 and Anthrax LF prot -7.
For COC(=O)CSc1nc2ccc(C)cc2cc1C#N the results were BoNT F protease 0, BoNT-A LC inh2 0, MazEF act 901*, Autofluor counter 4268 and Anthrax LF prot -4.

Source: PubChem (several laboratories)
